# Test results published in PubChem BioAssay (NCATS).
# Inconclusive results are not listed. A number with no mark means an inactive call. The source made the active and inactive calls. Unless noted, the call rests on the fitted dose curve; in most records, active means well fitted inhibition curve with a large enough effect; inconclusive means small, poorly fitted or top-dose-only effect; inactive means no such curve, though single readings can be large or run the other way.
# How the values were obtained:
# [1] = target: Aldehyde dehydrogenase, mitochondrial (Homo sapiens) (UniProt P05091); assay: qHTS for Inhibitors of the Aldehyde Dehydrogenase Family (ALDH2) Confirmatory screens (AID 2061303; active means well fitted inhibition curve with a large enough effect; title and protocol of this record describe different tests; further: nearly all actives have a fitted effect of over 45% in size; further: potency means the concentration at half of the fitted maximal effect)
# [2] = qHTS for Inhibitors of the Aldehyde Dehydrogenase Family (ALDH1A2, ALDH1A3, ALDH2, ALDH3A1) (AID 2061307); further: nearly all actives have a fitted effect of over 50% in size; on Potency: test system not described further here; potency means the concentration at half of the fitted maximal effect
# [3] = target: Retinaldehyde dehydrogenase 3 (Homo sapiens) (UniProt P47895); assay: qHTS for Inhibitors of the Aldehyde Dehydrogenase Family (ALDH1A3) Confirmatory screens (AID 2061311); further: nearly all actives have a fitted effect of over 60% in size; further: potency means the concentration at half of the fitted maximal effect
# [4] = target: Retinal dehydrogenase 2 (Homo sapiens) (UniProt O94788); assay: qHTS for Inhibitors of the Aldehyde Dehydrogenase Family (ALDH1A2) Confirmation screens (AID 2061314); further: nearly all actives have a fitted effect of over 65% in size; further: potency means the concentration at half of the fitted maximal effect
# [5] = target: Aldehyde dehydrogenase 1A1 (Homo sapiens) (UniProt P00352); assay: qHTS for Inhibitors of the Aldehyde Dehydrogenase Family (ALDH1A1) Confirmatory screens (AID 2061316); further: nearly all actives have a fitted effect of over 65% in size; further: potency means the concentration at half of the fitted maximal effect
# [6] = target: Retinaldehyde dehydrogenase 3 (Homo sapiens) (UniProt P47895); assay: qHTS for Inhibitors of the Aldehyde Dehydrogenase Family (ALDH1A3) Primary screen (AID 2061315)
Structure (SMILES),Potency [1],Potency [2],Potency [3],Potency [4],Potency [5],Potency [6]
CCCN(CCN1CCN(c2ccccc2OC)CC1)C1CCc2ncsc2C1 (stereo unspecified),inactive,inactive,inactive,inactive,inactive,–
Cc1noc(C)c1-c1cccc(-c2nn3c(=O)cc(N4CCNCC4)nc3s2)c1,3.98 µM (active),0.891 µM (active),17.8 µM (active),6.31 µM (active),–,inactive
CCn1cc2nc(SCc3ccc(C)cc3)n(CCc3ccccc3)c(=O)c2n1,14.1 µM (active),10 µM (active),0.447 µM (active),7.94 µM (active),–,–
CC(C)(C)OC(=O)N1CCN(c2ccc(NCc3ccc(-c4ccccc4F)o3)cc2)CC1,1.27 µM (active),12.7 µM (active),inactive,inactive,–,inactive
CC(=O)Nc1ccc(Nc2nc3c(S(=O)(=O)c4cccc(Cl)c4)nnn3c3ccsc23)cc1,inactive,inactive,28.2 µM (active),inactive,inactive,–
CC(=O)c1ccc(NC(=O)CSc2ccc3nc(-c4ccccc4)cn3n2)cc1,22.9 µM (active),0.0576 µM (active),0.258 µM (active),15.8 µM (active),1.82 µM (active),–
COc1ccc(C2Nc3ccccc3C(=O)N2CC(C)(C)C)cc1COc1ccc(NC(C)=O)cc1 (stereo unspecified),11.2 µM (active),1.59 µM (active),15.8 µM (active),31.6 µM (active),25.2 µM (active),inactive
O=C1Cc2cc(C(=O)c3ccco3)ccc2N1,1.01 µM (active),0.565 µM (active),0.896 µM (active),2.52 µM (active),–,inactive
Cn1ncc2c(C(=O)NCC(F)F)cc(-c3cccc(C(F)(F)F)c3)nc21,inactive,inactive,0.794 µM (active),inactive,inactive,–
O=Cc1c(-c2ccccc2)no[n+]1[O-],14.2 µM (active),0.565 µM (active),4 µM (active),11.3 µM (active),0.504 µM (active),inactive
Cc1ccc(-c2nn3c(C)nnc3s2)cc1NCc1ccc(-c2cccc(Cl)c2)o1,3.18 µM (active),3.57 µM (active),12.7 µM (active),12.7 µM (active),6.34 µM (active),inactive
Cc1ccc(C(=O)N2CCC(CCC(=O)N3CCCCC3)CC2)cc1,inactive,inactive,inactive,inactive,–,–
COc1ccccc1-c1cc(NCCc2ccccn2)c2onc(C)c2n1,inactive,inactive,22.4 µM (active),inactive,inactive,–
